This is an account of results in PubChem BioAssay (NCI).

This is part of a sample that, as a whole, favours compounds with a hit. Of some 79,000 tested, about 15% had one in any assay. Unmarked numbers belong to inactive results. The source made the active and inactive calls. Cut-off read from the data, not from the text of the source: active = growth inhibition above about 70%; inactive = the rest.

The nature of assay [1]: NCI Yeast Anticancer Drug Screen. Data for the rad50 strain (AID 155).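 Note: 0% = growth of vehicle-only cultures of the same strain.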 The following applies: S. cerevisiae rad50 strain growth inhibition, stronger effect = higher value. Summed up: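 Readout: growth inhibition relative to vehicle-treated cultures. Compound exposure was carried out in a genetically defined yeast strain deficient in DNA damage repair.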
The nature of assay [2]: NCI Yeast Anticancer Drug Screen. Data for the mec2-1 strain (AID 157). Conditions: S. cerevisiae mec2-1 strain, stronger effect = higher value. The procedure, abridged:
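Test agents were screened against the mec2-1 yeast strain, with defined DNA repair or cell cycle alteration. Growth was scored as inhibition against vehicle-only controls.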

The nature of assay [3]: NCI Yeast Anticancer Drug Screen. Data for the sgs1 mgt1 strain (AID 161).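 Note: 0% = growth of cultures given vehicle only.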 The following applies: S. cerevisiae sgs1 mgt1 strain, stronger effect = higher value. Summed up: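 Mutant yeast exposed to compound; growth scored against vehicle-only wells.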
A short description of assay [4]: NCI Yeast Anticancer Drug Screen. Data for the cln2 rad14 strain (AID 165).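 Note: 0% = growth equal to vehicle treated cultures.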 The following applies: S. cerevisiae cln2 rad14 strain, stronger effect = higher value. The procedure, abridged:
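Growth of compound-exposed yeast (cln2 rad14 genotype) measured and expressed as inhibition relative to vehicle.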

The nature of assay [5]: NCI Yeast Anticancer Drug Screen. Data for the bub3 strain (AID 167). Conditions: S. cerevisiae bub3 mutant strain, stronger effect = higher value. The procedure, abridged: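 Readout: yeast growth inhibition, expressed relative to vehicle-only wells. The test organism is a mutant strain from a panel with lesions in DNA repair or checkpoint genes.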
Assay [6] is described as follows: NCI Yeast Anticancer Drug Screen. Data for the mlh1 rad18 strain (AID 175). Conditions: S. cerevisiae mlh1 rad18 strain growth inhibition, stronger effect = higher value. The procedure, abridged:
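In this whole-cell yeast screen, a strain with altered DNA damage repair is challenged with compound, and its growth is measured against matched vehicle-treated controls.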

Where [7] appears, read: at 5.0 µM (retest, dose inferred, filed as 0.5).
Setting [8] is: at 50.0 µM (retest, dose inferred, filed as 5.0).

For the compound `CCC/C(=N\NC(=S)N(C)C)c1ccccn1`, the growth inhibition in assay [1] (setting [7]) is 89% (active); in assay [1] (setting [8]), 99% (active); in assay [1] (at 50.0 µM), 99.5% (active); in assay [2] (setting [7]), 97% (active); in assay [2] (setting [8]), 99% (active); in assay [2] (at 50.0 µM) it was 99.6% (active). Besides, the growth inhibition is 88% (active) in assay [3] (setting [7]); 99% (active) in assay [3] (setting [8]); 99.5% (active) in assay [3] (at 50.0 µM); 80% (active) in assay [4] (setting [7]); 99% (active) in assay [4] (setting [8]); 99.4% (active) in assay [4] (at 50.0 µM). Besides, the growth inhibition in assay [5] (setting [7]) was 85% (active); in assay [5] (setting [8]), 98% (active); in assay [5] (at 50.0 µM), 99.5% (active); in assay [6] (setting [7]), 94% (active); in assay [6] (setting [8]) it was 99% (active); in assay [6] (at 50.0 µM), 99.5% (active).
In the case of `COC1OC2=CCC3C(=O)NC(=O)C3C2[C@H](OCc2ccccc2)C1OCc1ccccc1` (stereo not given in full), the growth inhibition in assay [1] (setting [7]) is 11%; in assay [1] (setting [8]) it was 99% (active); in assay [1] (at 50.0 µM), 98.4% (active); in assay [2] (setting [7]), -13%; in assay [2] (setting [8]), 99% (active); in assay [2] (at 50.0 µM), 99.7% (active). The growth inhibition in assay [3] (setting [7]) is 11%; in assay [3] (setting [8]) it was 99% (active); in assay [3] (at 50.0 µM) it was 98.8% (active); in assay [4] (setting [7]), 0%; in assay [4] (setting [8]), 99% (active); in assay [4] (at 50.0 µM) it was 93.5% (active). The growth inhibition is 2% in assay [5] (setting [7]); 97% (active) in assay [5] (setting [8]); 98.8% (active) in assay [5] (at 50.0 µM); 4% in assay [6] (setting [7]); 98% (active) in assay [6] (setting [8]); 98.9% (active) in assay [6] (at 50.0 µM).
As to `Clc1ccc(SSc2ccc(Cl)cn2)nc1`, the growth inhibition is 5% in assay [1] (setting [7]); 69% in assay [1] (setting [8]); 78.2% (active) in assay [1] (at 50.0 µM); 6% in assay [2] (setting [7]); 96% (active) in assay [2] (setting [8]); 96.3% (active) in assay [2] (at 50.0 µM). Further, the growth inhibition in assay [3] (setting [7]) was 17%; in assay [3] (setting [8]), 96% (active); in assay [3] (at 50.0 µM) it was 57.9%; in assay [4] (setting [7]), -4%; in assay [4] (setting [8]) it was 51%; in assay [4] (at 50.0 µM), 20.6%. The growth inhibition in assay [5] (setting [7]) was -3%; in assay [5] (setting [8]), 97% (active); in assay [5] (at 50.0 µM), 82.8% (active); in assay [6] (setting [7]), 11%; in assay [6] (setting [8]), 92% (active); in assay [6] (at 50.0 µM), 81.1% (active).
On to `NCCC1=CCCCC1`, for which the growth inhibition in assay [1] (setting [7]) was 1%; in assay [1] (setting [8]), 95% (active); in assay [1] (at 50.0 µM), 88.2% (active); in assay [2] (setting [7]), 5%; in assay [2] (setting [8]) it was 97% (active); in assay [2] (at 50.0 µM) it was 90.5% (active). Besides, the growth inhibition in assay [3] (setting [7]) was 2%; in assay [3] (setting [8]) it was 98% (active); in assay [3] (at 50.0 µM) it was 88.3% (active); in assay [4] (setting [7]), -7%; in assay [4] (setting [8]), 96% (active); in assay [4] (at 50.0 µM) it was 35.6%. Moreover, the growth inhibition is -4% in assay [5] (setting [7]); 96% (active) in assay [5] (setting [8]); 65% in assay [5] (at 50.0 µM); -2% in assay [6] (setting [7]); 97% (active) in assay [6] (setting [8]); 90% (active) in assay [6] (at 50.0 µM).
As for `O=NN(CCCl)C(=O)Nc1cc(=O)[nH]c(SCc2ccccc2)n1`, the growth inhibition in assay [1] (setting [7]) is -23%; in assay [1] (setting [8]), 52%; in assay [1] (at 50.0 µM), 8.95%; in assay [2] (setting [7]), 3%; in assay [2] (setting [8]), 10%; in assay [2] (at 50.0 µM) it was -3.6%. The growth inhibition in assay [3] (setting [7]) was -10%; in assay [3] (setting [8]) it was 33%; in assay [3] (at 50.0 µM), 4.7%; in assay [4] (setting [7]), 14%; in assay [4] (setting [8]), 12%; in assay [4] (at 50.0 µM), 45.5%. Also, the growth inhibition in assay [5] (setting [7]) is 5%; in assay [5] (setting [8]), 30%; in assay [5] (at 50.0 µM), 16.9%; in assay [6] (setting [7]) it was -11%; in assay [6] (setting [8]), 70% (active); in assay [6] (at 50.0 µM), 66.5%.
As for `C=C1CCCCC1C(C(=O)O)(c1ccccc1)c1ccccc1` (stereo not given), the growth inhibition in assay [1] (setting [7]) was 77% (active); in assay [1] (setting [8]), 98% (active); in assay [1] (at 50.0 µM), 98.7% (active); in assay [2] (setting [7]), 71% (active); in assay [2] (setting [8]), 99% (active); in assay [2] (at 50.0 µM), 99.3% (active). Moreover, the growth inhibition in assay [3] (setting [7]) was 79% (active); in assay [3] (setting [8]), 99% (active); in assay [3] (at 50.0 µM) it was 99.3% (active); in assay [4] (setting [7]), 72% (active); in assay [4] (setting [8]) it was 99% (active); in assay [4] (at 50.0 µM) it was 99.3% (active). The growth inhibition in assay [5] (setting [7]) was 51%; in assay [5] (setting [8]), 99% (active); in assay [5] (at 50.0 µM), 98.2% (active); in assay [6] (setting [7]) it was 92% (active); in assay [6] (setting [8]) it was 99% (active); in assay [6] (at 50.0 µM), 99.5% (active).
Turning to `O=[N+]([O-])C(=C(Nc1ccccc1)Nc1ccccc1)C(Cl)=C(Cl)Cl`, the growth inhibition in assay [1] (setting [7]) was 97% (active); in assay [1] (setting [8]), 100% (active); in assay [1] (at 50.0 µM) it was 89.2% (active); in assay [2] (setting [7]), 98% (active); in assay [2] (setting [8]), 100% (active); in assay [2] (at 50.0 µM), 93% (active). The growth inhibition in assay [3] (setting [7]) was 92% (active); in assay [3] (setting [8]), 99% (active); in assay [3] (at 50.0 µM) it was 89.2% (active); in assay [4] (setting [7]), 91% (active); in assay [4] (setting [8]) it was 100% (active); in assay [4] (at 50.0 µM), 90.7% (active). Further, the growth inhibition in assay [5] (setting [7]) was 94% (active); in assay [5] (setting [8]) it was 100% (active); in assay [5] (at 50.0 µM), 91.5% (active); in assay [6] (setting [7]), 99% (active); in assay [6] (setting [8]), 100% (active); in assay [6] (at 50.0 µM), 85.7% (active).
On to `O=C1C=CC(Nc2cccc([N+](=O)[O-])c2)C1Nc1cccc([N+](=O)[O-])c1` (stereo not given), for which the growth inhibition is -21% in assay [1] (setting [7]); -16% in assay [1] (setting [8]); 92.3% (active) in assay [1] (at 50.0 µM); 16% in assay [2] (setting [7]); -9% in assay [2] (setting [8]); 89.2% (active) in assay [2] (at 50.0 µM). The growth inhibition in assay [3] (setting [7]) is -11%; in assay [3] (setting [8]), -11%; in assay [3] (at 50.0 µM) it was 91.5% (active); in assay [4] (setting [7]) it was -8%; in assay [4] (setting [8]) it was -24%; in assay [4] (at 50.0 µM) it was 90.7% (active). Also, the growth inhibition in assay [5] (setting [7]) is 19%; in assay [5] (setting [8]) it was -4%; in assay [5] (at 50.0 µM) it was 90.7% (active); in assay [6] (setting [7]) it was -29%; in assay [6] (setting [8]) it was -19%; in assay [6] (at 50.0 µM), 91.7% (active).
Consider `CCCCCCCCCCCC(=O)NCCc1ccc(O)c(O)c1`, for which the growth inhibition in assay [1] (setting [7]) was 4%; in assay [1] (setting [8]), 94% (active); in assay [1] (at 50.0 µM), 97.2% (active); in assay [2] (setting [7]), 5%; in assay [2] (setting [8]), 96% (active); in assay [2] (at 50.0 µM), 98.5% (active). For the same compound, the growth inhibition is 4% in assay [3] (setting [7]); 95% (active) in assay [3] (setting [8]); 97.5% (active) in assay [3] (at 50.0 µM); -3% in assay [4] (setting [7]); 55% in assay [4] (setting [8]); 94.2% (active) in assay [4] (at 50.0 µM). Further, the growth inhibition was -7% in assay [5] (setting [7]); 91% (active) in assay [5] (setting [8]); 95.8% (active) in assay [5] (at 50.0 µM); 1% in assay [6] (setting [7]); 96% (active) in assay [6] (setting [8]); 98% (active) in assay [6] (at 50.0 µM).
Regarding `CC(O)c1cc(-c2ccc(Cl)cc2)nc2ccccc12` (stereo not given), the growth inhibition in assay [1] (setting [7]) is 12%; in assay [1] (setting [8]), 97% (active); in assay [1] (at 50.0 µM), 97.8% (active); in assay [2] (setting [7]), 4%; in assay [2] (setting [8]), 98% (active); in assay [2] (at 50.0 µM), 97.2% (active). Also, the growth inhibition in assay [3] (setting [7]) was 6%; in assay [3] (setting [8]), 98% (active); in assay [3] (at 50.0 µM), 98% (active); in assay [4] (setting [7]), 14%; in assay [4] (setting [8]) it was 98% (active); in assay [4] (at 50.0 µM), 97.2% (active). The growth inhibition in assay [5] (setting [7]) is 1%; in assay [5] (setting [8]) it was 98% (active); in assay [5] (at 50.0 µM), 97.8% (active); in assay [6] (setting [7]) it was -1%; in assay [6] (setting [8]), 97% (active); in assay [6] (at 50.0 µM), 96.5% (active).
